Experiment [1] is described as follows: qHTS assay to identify small molecule antagonists of the thyroid receptor (TR) signaling pathway (AID 743065). Further: nearly all actives have a fitted effect of over 55% in size. Further: potency means the concentration at half of the fitted maximal effect. In outline: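 GH3.TRE-Luc rat pituitary cells carrying two TR response elements driving luciferase were plated for 4 h, given compound plus 1 nM T3 (final), and incubated 23.5 h at 37 C. ONE-Glo luminescence measured reporter inhibition; CellTiter-Fluor fluorescence tracked cytotoxicity.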

In experiment [2] the test system is thyroid hormone receptor (rat, GH3 cells). Put plainly: qHTS assay to identify small molecule agonists of the thyroid receptor (TR) signaling pathway (AID 743066; calls by dose curve).
Experiment [3] is described as follows: qHTS assay to identify small molecule antagonists of the estrogen receptor alpha (ER-alpha) signaling pathway - cell viability counter screen (AID 743074; calls by dose curve;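 further: HEK293 cells carrying ER-alpha-UAS-bla reporter stimulated with 17beta-estradiol; nearly all actives have a fitted effect of over 45% in size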; further: potency means the concentration at half of the fitted maximal effect).
Experiment [4] addresses Estrogen receptor (Homo sapiens) (UniProt P03372). Briefly: qHTS assay to identify small molecule agonists of the estrogen receptor alpha (ER-alpha) signaling pathway (AID 743075; calls by dose curve;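 further: HEK293 GripTite cells with ER-alpha and UAS-driven beta-lactamase reporter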; further: potency means the concentration at half of the fitted maximal effect).
Experiment [5] shares this target. Put plainly: qHTS assay to identify small molecule agonists of the estrogen receptor alpha (ER-alpha) signaling pathway using the BG1 cell line (AID 743079). Further: nearly all actives have a fitted effect of over 20% in size. Further: potency means the concentration at half of the fitted maximal effect.
Experiment [6] is described as follows: qHTS assay to identify small molecule antagonists of the estrogen receptor alpha (ER-alpha) signaling pathway using the BG1 cell line (AID 743080; calls by dose curve;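 further: BG1 cells stimulated with 17beta-estradiol alongside compound; nearly all actives have a fitted effect of over 25% in size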; further: potency means the concentration at half of the fitted maximal effect). In a few lines: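 Luciferase inhibition measured with ONE-Glo after 30 min at RT in BG1Luc4E2 cells given test compounds and 17beta-estradiol for 21.5 h at 37 C; CellTiter-Fluor viability read in the same wells beforehand.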

Experiment [7] in a line: qHTS assay to identify small molecule antagonists of the estrogen receptor alpha (ER-alpha) signaling pathway using the BG1 cell line - cell viability counter screen (AID 743081).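 Further: compound given together with 17beta-estradiol as the ER stimulus; nearly all actives have a fitted effect of over 45% in size.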 Further: potency means the concentration at half of the fitted maximal effect.
Another experiment deals with Aromatase (Homo sapiens) (UniProt P11511). Briefly: qHTS assay to identify aromatase inhibitors (AID 743083). Further: nearly all actives have a fitted effect of over 55% in size. Further: potency means the concentration at half of the fitted maximal effect.
A short description of experiment [8]: qHTS assay to identify aromatase inhibitors - cell viability counter screen (AID 743084).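 Further: cells stimulated with testosterone during compound exposure; nearly all actives have a fitted effect of over 55% in size.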 Further: potency means the concentration at half of the fitted maximal effect.
Experiment [9] has as its target Aryl hydrocarbon receptor (Homo sapiens) (UniProt P35869). Briefly: qHTS assay to identify small molecule that activate the aryl hydrocarbon receptor (AhR) signaling pathway (AID 743085).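 Further: HG2L7.5c1 human HepG2 liver cells with stably integrated DRE-driven firefly reporter; series mostly up to about 70 µM; nearly all actives have a fitted effect of over 15% in size.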 In outline:
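Cell line HG2L7.5c1 (human hepatoma, 20× DRE-luc). Plated, 5 h 37C, compound/DMSO added, 24 h 37C. CellTiter-Fluor 30 min 37C → fluorescence; then ONE-Glo 30 min RT → luminescence.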

The nature of experiment [10]: qHTS assay to identify small molecule that activate the aryl hydrocarbon receptor (AhR) signaling pathway - cell viability counter screen (AID 743086).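 Further: HepG2 liver cells carrying the AhR DRE luciferase reporter; series mostly up to about 70 µM; nearly all actives have a fitted effect of over 45% in size.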 In a few lines:
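HepG2-AhR-luc (HG2L7.5c1) cells, 4000/well, were preincubated 5 h at 37C, exposed to compound in qHTS format for 24 hr at 37C, then given CellTiter-Fluor for 30 min; viability was read as fluorescence in the reporter wells.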

The target in experiment [11] is Peroxisome proliferator-activated receptor gamma (Homo sapiens) (UniProt P37231). Put plainly: qHTS assay to identify small molecule agonists of the peroxisome proliferator-activated receptor gamma (PPARg) signaling pathway (AID 743094; active means well fitted activation curve with a large enough effect in the signal ratio in the repeat runs, not every such curve was filed as active; inconclusive means weak or mixed curves, or effect the other way; inactive means no such curve, though single readings can be large or run the other way; the % refers to the signal ratio). In outline: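 Reporter activation was scored by fluorescence of cleaved LiveBLAzer B/G substrate (1 h, room temperature) in PPARg-bla HEK293H cells previously treated 17 h at 37C with DMSO-dissolved compounds.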

Experiment [12] is described as follows: qHTS assay to identify small molecule antagonists of the peroxisome proliferator-activated receptor gamma (PPARg) signaling pathway - cell viability counter screen (AID 743194). Further: nearly all actives have a fitted effect of over 55% in size. Further: potency means the concentration at half of the fitted maximal effect. In outline: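 PPARg-UAS-bla HEK293H cells were plated, rested 5 h at 37 C, then treated with compounds plus rosiglitazone (50 nM final) for 17 h at 37 C; viability was then read by CellTiter-Glo luminescence after 30 min at room temperature.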

A short description of experiment [13]: qHTS assay for small molecule agonists of the antioxidant response element (ARE) signaling pathway (AID 743202; active means well fitted activation curve with a large enough effect in the signal ratio in the repeat runs, not every such curve was filed as active; inconclusive means weak or mixed curves, or effect the other way; inactive means no such curve, though single readings can be large or run the other way; the % refers to the signal ratio). In a few lines:
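Following a 16 h, 37 C exposure of reporter HepG2 cells (ARE-driven beta-lactamase, 2,000 cells/well) to compounds, FRET substrate was applied for 2 h at room temperature and fluorescence intensity recorded.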

The nature of experiment [14]: qHTS assay for small molecule agonists of the antioxidant response element (ARE) signaling pathway - cell viability counter screen (AID 743203; calls by dose curve; further: nearly all actives have a fitted effect of over 55% in size; further: potency means the concentration at half of the fitted maximal effect). In outline: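 Viability counter screen: stably transfected ARE-bla HepG2 line, 16 hrs compound exposure at 37C/5% CO2, ATP-based CellTiter-Glo luminescence measured in the reporter wells.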
Experiment [15] can be described thus: qHTS assay for small molecule activators of the heat shock response signaling pathway - cell viability counter screen (AID 743209). Further: nearly all actives have a fitted effect of over 50% in size. Further: potency means the concentration at half of the fitted maximal effect. In outline:
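Viability of HSE-bla HeLa cells is measured with CellTiter-Glo in the wells already used for the reporter read. Compound exposure lasts 5 h at 37 C, and luminescence is read after 30 min at room temperature.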

A short description of experiment [16]: qHTS assay for small molecule activators of the heat shock response signaling pathway (AID 743210; active means well fitted activation curve with a large enough effect in the signal ratio in the repeat runs, with a control signal flat, not every such curve was filed as active; inconclusive means weak or mixed curves; the % refers to the signal ratio; further: series mostly up to about 63 µM). In outline: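 Heat shock element–beta-lactamase HeLa reporter cells; qHTS with compounds for 5 h at 37 C; detection by FRET substrate fluorescence after 2.5 h at RT.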
The nature of experiment [17]: qHTS assay to identify small molecule agonists of the peroxisome proliferator-activated receptor delta (PPARd) signaling pathway - cell viability counter screen (AID 743211). Further: nearly all actives have a fitted effect of over 55% in size. Further: potency means the concentration at half of the fitted maximal effect. In a few lines:
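HEK293H PPARd-bla, 3000 cells/well; 5 h preincubation 37C/5% CO2; cpd in DMSO, 17 h 37C; B/G FRET substrate 2 h RT; CellTiter-Glo 30 min RT, luminescence.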

Experiment [18] concerns the target Peroxisome proliferator-activated receptor gamma (Homo sapiens) (UniProt P37231). Put plainly: qHTS assay to identify small molecule antagonists of the peroxisome proliferator-activated receptor gamma (PPARg) signaling pathway (AID 743191; calls by dose curve; further: series mostly up to about 63 µM; nearly all actives have a fitted effect of over 30% in size). In outline: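 GeneBLAzer PPARg UAS-bla HEK293H cells carrying a UAS-driven beta-lactamase reporter were plated at 3000 cells/well, preincubated 5 h at 37C, then given compound for 17 h at 37C; LiveBLAzer B/G FRET substrate was read after 1 h at room temperature.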

Molecules are shown by their SMILES. “And” between values parts separate entries of the source, which are not always exact repeats. Equal values may be shown once. A structure can be active in one record and inactive in another. The source made the active and inactive calls. Unless noted, the call rests on the fitted dose curve; in most records, active means well fitted curve in the direction sought with a large enough effect in the repeat runs; inconclusive means weak or mixed curves; inactive means no such curve, though single readings can be large; an effect the other way counts as inactive or inconclusive.

Sequence of Aryl hydrocarbon receptor (Homo sapiens) (P35869 whole entry, looked up): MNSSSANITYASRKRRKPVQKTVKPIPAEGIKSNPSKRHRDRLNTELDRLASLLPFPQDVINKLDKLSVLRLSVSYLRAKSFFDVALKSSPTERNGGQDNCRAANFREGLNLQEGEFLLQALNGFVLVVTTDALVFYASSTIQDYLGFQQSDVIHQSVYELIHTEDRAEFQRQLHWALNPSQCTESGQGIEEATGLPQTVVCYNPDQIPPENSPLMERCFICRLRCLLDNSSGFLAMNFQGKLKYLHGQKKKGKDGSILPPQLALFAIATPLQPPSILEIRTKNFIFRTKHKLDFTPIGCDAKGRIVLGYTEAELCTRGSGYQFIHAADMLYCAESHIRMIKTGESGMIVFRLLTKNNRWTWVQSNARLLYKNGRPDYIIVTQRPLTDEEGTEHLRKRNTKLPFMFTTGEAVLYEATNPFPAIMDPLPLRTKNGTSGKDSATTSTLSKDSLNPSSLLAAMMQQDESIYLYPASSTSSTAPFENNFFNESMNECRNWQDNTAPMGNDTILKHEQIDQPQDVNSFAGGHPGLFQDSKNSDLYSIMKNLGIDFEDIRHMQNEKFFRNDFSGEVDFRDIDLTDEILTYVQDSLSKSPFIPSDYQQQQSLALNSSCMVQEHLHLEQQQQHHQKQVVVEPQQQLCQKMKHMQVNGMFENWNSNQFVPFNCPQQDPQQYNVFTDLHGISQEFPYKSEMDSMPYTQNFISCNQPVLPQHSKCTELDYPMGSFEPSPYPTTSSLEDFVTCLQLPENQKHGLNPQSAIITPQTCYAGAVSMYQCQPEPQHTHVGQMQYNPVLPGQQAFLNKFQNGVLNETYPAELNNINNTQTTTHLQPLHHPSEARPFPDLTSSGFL
Sequence of Estrogen receptor (Homo sapiens) (P03372 whole entry, looked up): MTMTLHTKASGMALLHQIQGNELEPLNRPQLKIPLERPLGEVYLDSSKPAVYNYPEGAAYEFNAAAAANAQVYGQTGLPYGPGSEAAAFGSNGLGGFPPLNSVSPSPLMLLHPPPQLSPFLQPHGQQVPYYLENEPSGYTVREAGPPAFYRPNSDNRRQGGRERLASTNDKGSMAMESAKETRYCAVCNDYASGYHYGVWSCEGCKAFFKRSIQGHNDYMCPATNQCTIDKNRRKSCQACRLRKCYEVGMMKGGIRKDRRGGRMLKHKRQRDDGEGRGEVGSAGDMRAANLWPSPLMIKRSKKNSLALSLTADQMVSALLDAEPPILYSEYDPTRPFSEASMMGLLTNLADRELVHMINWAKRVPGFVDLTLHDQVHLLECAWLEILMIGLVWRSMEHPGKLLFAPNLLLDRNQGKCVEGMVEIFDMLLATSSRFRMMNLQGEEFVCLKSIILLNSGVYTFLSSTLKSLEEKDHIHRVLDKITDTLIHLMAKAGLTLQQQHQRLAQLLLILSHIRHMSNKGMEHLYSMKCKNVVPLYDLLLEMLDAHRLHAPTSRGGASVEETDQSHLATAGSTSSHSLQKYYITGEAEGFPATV
Sequence of Aromatase (Homo sapiens) (P11511 whole entry, looked up): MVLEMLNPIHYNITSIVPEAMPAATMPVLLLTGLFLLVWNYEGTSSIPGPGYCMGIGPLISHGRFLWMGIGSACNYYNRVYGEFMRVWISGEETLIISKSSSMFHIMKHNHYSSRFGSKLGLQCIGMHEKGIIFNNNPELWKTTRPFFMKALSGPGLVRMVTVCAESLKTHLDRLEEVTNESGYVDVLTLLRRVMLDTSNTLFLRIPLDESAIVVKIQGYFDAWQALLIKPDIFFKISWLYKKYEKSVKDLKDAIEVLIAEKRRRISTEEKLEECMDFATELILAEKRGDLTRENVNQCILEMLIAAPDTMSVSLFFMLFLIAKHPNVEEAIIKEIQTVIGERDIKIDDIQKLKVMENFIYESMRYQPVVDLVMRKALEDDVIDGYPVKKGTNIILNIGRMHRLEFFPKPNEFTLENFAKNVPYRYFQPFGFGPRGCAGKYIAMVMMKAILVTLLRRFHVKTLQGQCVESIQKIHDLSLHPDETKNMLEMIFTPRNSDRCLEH
Sequence of Peroxisome proliferator-activated receptor gamma (Homo sapiens) (P37231 whole entry, looked up): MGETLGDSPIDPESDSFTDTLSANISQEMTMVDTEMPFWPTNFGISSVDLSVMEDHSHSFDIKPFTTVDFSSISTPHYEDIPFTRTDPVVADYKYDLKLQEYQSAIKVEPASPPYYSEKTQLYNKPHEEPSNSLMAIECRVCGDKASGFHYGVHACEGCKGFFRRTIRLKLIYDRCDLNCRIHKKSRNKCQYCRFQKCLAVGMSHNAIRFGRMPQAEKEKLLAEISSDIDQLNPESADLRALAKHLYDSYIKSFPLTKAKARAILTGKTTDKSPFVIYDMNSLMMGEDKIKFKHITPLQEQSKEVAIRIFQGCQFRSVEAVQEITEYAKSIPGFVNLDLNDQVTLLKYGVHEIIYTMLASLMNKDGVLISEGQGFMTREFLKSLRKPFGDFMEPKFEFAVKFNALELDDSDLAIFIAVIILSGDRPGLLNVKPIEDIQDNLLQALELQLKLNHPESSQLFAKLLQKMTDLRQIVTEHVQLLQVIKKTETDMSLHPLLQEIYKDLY

For the compound `C=C(C)C(=O)O`, the Potency entry in [1], in experiment [2], in experiment [3], in experiment [4], in [5] and in [6] was “inactive” each time. Besides, the Potency entry (in experiment [7]; with Aromatase (Homo sapiens); in experiment [8]; in [9]; in [10]; in experiment [11]) was “inactive” throughout. Further, the Potency entry in experiment [12], in experiment [13], in experiment [14], in [15], in [16] and in experiment [17] was “inactive” throughout.
Regarding `Nc1cc(Cl)c(-c2cc(Cl)c(N)cc2Cl)cc1Cl`, the Potency is 1.53 µM (active) and 1.54 µM (active) in experiment [1]; 48.9 µM (active) and 24.5 µM (active) in [3]; 54.4 µM (active) and 54.5 µM (active) in [6]; 12.2 µM (active) and 15.4 µM (active) in the experiment with Aromatase (Homo sapiens); 48.5 µM (active) in experiment [8]; 61.1 µM (active) and 21.7 µM (active) in experiment [14]. Also, the Potency in experiment [17] was 48.9 µM (active) and 43.6 µM (active). For the same compound, the Potency result in [2], in experiment [4], in [7] and in experiment [10] was “inactive” throughout.
On to `CCCCOCCOC(=O)c1ccccc1C(=O)OCCOCCCC`, for which the Potency in experiment [1] was 30 µM (active); in experiment [17] it was 47.9 µM (active) and inactive. Also, the Potency entry in [2], in [3], in experiment [4], in experiment [5], in experiment [6] and in experiment [7] was “inactive” in each case. In addition, the Potency result (with Aromatase (Homo sapiens); in [8]; in [10]; in [11]; in [18]; in [12]) was “inactive” throughout. Moreover, in experiment [13], the Potency result was “inactive”.
Turning to `C1COC(NC(C2CC2)C2CC2)=N1`, in experiment [1], the Potency was 29.8 µM (active). Besides, the Potency result (in experiment [2]; in experiment [3]; in experiment [4]; in [6]; in experiment [7]; with Aromatase (Homo sapiens)) was “inactive” throughout. For the same compound, the Potency entry in [8], in experiment [9], in experiment [10], in experiment [11], in [18] and in experiment [13] was “inactive” in each case. In addition, the Potency entry in experiment [15], in experiment [16] and in experiment [17] was “inactive” throughout.
Regarding `CCCCCCCCCCCCc1ccccc1O`, the Potency in [1] was 13.7 µM (active); in experiment [3], 48.3 µM (active) and 49 µM (active); in experiment [4], 13.6 µM [inconclusive] (active) and 3.89 µM [inconclusive] (active); in experiment [5], 956 nM (active) and 1.93 µM (active); in experiment [7], 67.7 µM (active); with Aromatase (Homo sapiens), 30.2 µM (active) and 27.3 µM (active). Besides, the Potency in experiment [8] was 30.2 µM (active) and 54.5 µM (active); in experiment [12] it was 48.3 µM (active) and 17.4 µM (active); in experiment [15] it was 17.2 µM (active) and 24.5 µM (active); in experiment [17], 13.6 µM (active) and 34.7 µM (active). Besides, the Potency result in [2], in experiment [9] and in experiment [10] was “inactive” throughout.
As to `CC(=O)CC(C)=O`, the Potency entry in experiment [1], in [2], in experiment [3], in [4], in experiment [5] and in experiment [6] was “inactive” throughout. Also, the Potency entry (in [7]; with Aromatase (Homo sapiens); in experiment [8]; in [9]; in experiment [10]; in experiment [11]) was “inactive” in each case. The Potency result in [13], in experiment [14], in [15], in experiment [16] and in [17] was “inactive” each time.
Regarding `O=C(O)c1cc(Cl)cc(Cl)c1`, the Potency result in experiment [1], in [2], in [3], in experiment [4], in experiment [5] and in experiment [6] was “inactive” throughout. For the same compound, the Potency entry (in experiment [7]; in the experiment with Aromatase (Homo sapiens); in [8]; in experiment [9]; in experiment [10]; in [11]) was “inactive” in each case. Besides, the Potency result in experiment [13], in experiment [14], in [15] and in experiment [16] was “inactive” throughout.

The values above are taken from PubChem BioAssay (Tox21).
